SARS PLP yeast – blocks SARS-CoV papain-like protease in a yeast assay; S. cerevisiae expressing SARS-CoV PLpro, growth rescue; Potency, µM (doses to about 32.9 µM), for inactives: at the top dose activity, positive = growth rescue, actives largely listed as activators; 330,000 tested, 0.19% active; AID 485353; calls by dose curve; also: potency is read from the fitted curve at half-maximal effect; 0% is about no effect; nearly all actives have a fitted effect of over 55% in size
AmpC inh no detg – blocks E. coli AmpC beta-lactamase in detergent-free assay; P00811; AmpC nitrocefin hydrolysis, absorbance 480 nm, 0.0001% Triton; Potency, µM (titrated, usually from 57.1 µM), without a hit: at the highest dose activity change, negative = inhibition, usual class: inhibitors; 330,000 tested, 0.52% active;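 also: potency is read from the fitted curve at half-maximal effect; plate controls were no compound for no effect and no enzyme for full effect; nearly all actives have a fitted effect of over 20% in size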
Target sequence (P00811 whole entry, looked up): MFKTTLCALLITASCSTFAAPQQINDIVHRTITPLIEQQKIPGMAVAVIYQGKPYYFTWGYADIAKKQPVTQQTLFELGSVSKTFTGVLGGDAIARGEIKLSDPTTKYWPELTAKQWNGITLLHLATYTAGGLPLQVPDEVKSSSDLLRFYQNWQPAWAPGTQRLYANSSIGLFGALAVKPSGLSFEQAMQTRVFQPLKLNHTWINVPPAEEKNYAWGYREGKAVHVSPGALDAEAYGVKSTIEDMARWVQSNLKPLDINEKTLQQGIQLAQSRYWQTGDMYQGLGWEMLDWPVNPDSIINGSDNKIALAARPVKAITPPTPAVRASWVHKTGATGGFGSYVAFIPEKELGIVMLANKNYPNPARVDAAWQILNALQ
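20 mM phosphate pH 7.0 + 0.01% (detergent screen) or 0.0001% Triton X-100; 5.3 nM AmpC reagent; cpd preinc 15 min RT; nitrocefin (800 uM stock) to start; A480 q20 s × 4 min; Activity was normalised to no-enzyme and no-compound control wells.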
CHX counter – counter-screen for Shiga toxin inhibitors: cycloheximide protein synthesis inhibition; cell reporter, cycloheximide protein synthesis inhibition counterscreen; max response, %; 300,000 tested, 12% active; AID 2314; in the data active = max response mostly above about 13%, no sharp cut-off; inactive = mostly below about 14%; also: read at 38.3 µM for the half of the compounds with a filed dose; 0% is about no effect
AmpC inh detg – AmpC beta-lactamase inhibition with detergent present; AmpC hydrolysis of nitrocefin, absorbance 480 nm, 0.01% Triton; Potency, µM (top dose mostly 114 µM), without a hit: at the highest dose activity change, negative = inhibition, most hits filed as inhibitors; P00811; 370,000 tested, 0.041% active;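 also: potency is read from the fitted curve at half-maximal effect; 0% = no-compound wells and -100% = no-enzyme wells; nearly all actives have a fitted effect of over 25% in size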
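AmpC (5.3 nM in the dispensed reagent) in 20 mM phosphate pH 7.0 with 0.01% (detergent screen) or 0.0001% Triton X-100 was preincubated with compounds for 15 min at room temperature. Nitrocefin was then added from an 800 uM solution, and hydrolysis was followed at 480 nm.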
Shiga inhibitor – Shiga toxin inhibition. Vero cells, Shiga toxin protein synthesis inhibition reporter. inhibition, % at 38.7 µM. 290,000 tested, 9.2% active. AID 2315; in the data active = inhibition mostly above about 28%, no sharp cut-off; inactive = mostly below about 43%; also: 0% is about no effect
AMA1 RON2 block – inhibitors of Plasmodium falciparum AMA1-RON2 interaction. AID 720542. Potency, µM (series often up to 58.2 µM), for inactives: top-dose activity change, negative = inhibition, hits mostly inhibitors. 360,000 tested, 0.2% active. AlphaScreen AMA1-biotinylated RON2 peptide binding;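 also: potency is read from the fitted curve at half-maximal effect; 0% = vehicle wells and -100% = peptide control; nearly all actives have a fitted effect of over 45% in size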
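AMA1 (3D7) with his tag at 25 nM final met compounds first, then biotinylated RON2 peptide at 25 nM; detection used donor plus acceptor beads, 10 µg/mL apiece, read by AlphaScreen after 30 min at room temperature.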
* = called active by the depositor. Shown is part of a subset that was picked to be rich in hits. Unless noted, calls follow the shape of the dose curve; as a rule, active = well fitted curve in the direction sought with a large enough effect; inconclusive = small, poorly fitted or top-dose-only effect, or another doubt; inactive = no such curve, though single readings can be large; an effect the other way counts as inactive or inconclusive.

Screening COc1ccc(/C=N/NC(=O)c2ccco2)cc1Cn1nc(C)cc1C returned SARS PLP yeast 5%, AmpC inh no detg -9%, CHX counter 34*, AmpC inh detg 3%, Shiga inhibitor 67* and AMA1 RON2 block 14%.
Screening O=C(NCc1ccc(Cl)cc1)c1ccc2ccccc2n1 returned SARS PLP yeast -6%, AmpC inh no detg -23%, CHX counter 20*, AmpC inh detg inconclusive, Shiga inhibitor 63 and AMA1 RON2 block 6%.
CN1CCN(C(=O)CCN2C(=O)S/C(=C/c3ccc(Cl)cc3)C2=O)CC1 was read as SARS PLP yeast 0%, AmpC inh no detg -4%, CHX counter 5, AmpC inh detg 2%, Shiga inhibitor 21 and AMA1 RON2 block -16%.
`CC1C/C(=N\NC(=O)c2ccc([N+](=O)[O-])cc2)CC(C)(C)C1` (configuration not stated) gave SARS PLP yeast 0%, AmpC inh no detg -21%, CHX counter 7, AmpC inh detg 6%, Shiga inhibitor 16 and AMA1 RON2 block 37%.
O=C(O)c1ccc(-c2nc(-c3ccccc3Cl)cs2)cc1 was read as SARS PLP yeast -2%, AmpC inh no detg -20%, CHX counter 29*, AmpC inh detg -5%, Shiga inhibitor 143* and AMA1 RON2 block 12%.
For Cc1ccc(NC(=O)CN2CCCCCC2)c(Br)c1 the results were SARS PLP yeast 2%, AmpC inh no detg -22%, CHX counter 36*, AmpC inh detg -18%, Shiga inhibitor 81* and AMA1 RON2 block -5%.
COc1ccc(CNC(=O)[C@H](Cc2ccccc2)NC(=O)CC[C@H]2O[C@@H](n3ccc(=O)[nH]c3=O)[C@H](O)[C@@H]2O)cc1 was read as AMA1 RON2 block 9%.
O=C(Cn1nnc2ccccc2c1=O)N1CCCc2ccccc21 was read as SARS PLP yeast 4%, AmpC inh no detg -3%, CHX counter -2, AmpC inh detg inconclusive, Shiga inhibitor 26 and AMA1 RON2 block -5%.
`Cc1ccc(CNC(=O)CSc2n[nH]c(N)n2)cc1` gave SARS PLP yeast -4%, AmpC inh no detg -6%, CHX counter -2, AmpC inh detg inconclusive, Shiga inhibitor -7 and AMA1 RON2 block -10%.
COc1ccc(-c2cc(-c3c(O)c(OC)c4occc4c3OC)[nH]n2)cc1 was read as SARS PLP yeast -12%, AmpC inh no detg -16%, CHX counter 21*, AmpC inh detg 1%, Shiga inhibitor 79* and AMA1 RON2 block 0%.
For Cc1cccc(/C=N\NC(=O)c2csnn2)c1 the results were SARS PLP yeast 12%, AmpC inh no detg -26%, CHX counter 74*, AmpC inh detg -5%, Shiga inhibitor 88* and AMA1 RON2 block -9%.
`Cc1cc(C)nc(NC(=O)CSc2nn(-c3ccccc3)c(=S)s2)n1` gave SARS PLP yeast 1%, AmpC inh no detg -15%, CHX counter -1, AmpC inh detg 1%, Shiga inhibitor -2 and AMA1 RON2 block 9%.
`N/C(=N\c1nc2ccccc2o1)NC(=O)c1ccccc1` gave SARS PLP yeast -10%, AmpC inh no detg -21%, CHX counter 46*, AmpC inh detg inconclusive, Shiga inhibitor 49* and AMA1 RON2 block 102%.
For c1ccc(-c2n[nH]c(-c3ccccn3)n2)cc1 the results were SARS PLP yeast -10%, AmpC inh no detg -5%, CHX counter 24*, AmpC inh detg -14%, Shiga inhibitor 63 and AMA1 RON2 block -23%.
O=[N+]([O-])c1cc(C(F)(F)F)ccc1NC1CCN(Cc2ccccc2)C1 (configuration not stated) was read as SARS PLP yeast -8%, AmpC inh no detg 67%, CHX counter -1, AmpC inh detg 5%, Shiga inhibitor -17 and AMA1 RON2 block -26%.
For CS(=O)(=O)N(CC(=O)Nc1ccc2c(c1)OCCO2)Cc1ccc(Cl)cc1 the results were SARS PLP yeast 5%, AmpC inh no detg -34%, CHX counter 22*, AmpC inh detg -13%, Shiga inhibitor 33* and AMA1 RON2 block -12%.
`O=C(N/N=C/C1C(c2ccccc2)C1(Cl)Cl)c1cccc(Br)c1` (configuration not stated) gave SARS PLP yeast -19%, AmpC inh no detg -32%, CHX counter 23*, AmpC inh detg 2%, Shiga inhibitor 68 and AMA1 RON2 block -2%.
